Experimental data published in PubChem BioAssay AID686978 (National Center for Advancing Translational Sciences (NCATS), 2013).
Out of some 420,000 compounds screened, about 64,000 (15%) were called active. Roughly 27% stayed inconclusive and do not appear here. The call rests on the fitted dose curve; in most records, active means well fitted inhibition curve with a large enough effect; inconclusive means small, poorly fitted or top-dose-only effect; inactive means flat fitted curve, though single readings scatter. Only a sample is shown.

assay: qHTS for Inhibitors of human tyrosyl-DNA phosphodiesterase 1 (TDP1): qHTS in cells in absence of CPT; settings: DT40 Tdp1-/- hTDP1 cells, no CPT, ATP luminescence, 48 h; activity change, negative = growth inhibition: at 46.2 µM (top of the series); further: nearly all actives have a fitted effect of over 55% in size
Outline: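 No-CPT arm: Tdp1-/-;hTDP1 DT40 cells (400/well) plus compounds, incubated ≥48 hr at 37 °C. Readout CellTiter-Glo luminescence.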
On the % scale 0 is the no-effect control and ±100 the full control effect; potency means the concentration at half of the fitted maximal effect.

Structure (SMILES)	activity change, negative = growth inhibition	Potency
Cc1ccc(OCC(=O)OCc2cc(=O)n3nc(C4CC4)sc3n2)cc1C	0.484% (inactive)	
Brc1ccccc1C1Nc2cccc3cccc(c23)N1	-26.5% (inactive)	
CCN(Cc1cc2cc(C)ccc2[nH]c1=O)S(=O)(=O)c1ccccc1	-13% (inactive)	
CCC(=O)Nc1nc2ccccc2n1Cc1ccccc1C		14.6 µM (active)
O=C(c1ccccc1)c1ccc(OCC(O)CN2CCCC2)cc1 (centres undefined)	-13% (inactive)	
CCOC(=O)CSc1nnc(NC(=O)c2cccc(S(=O)(=O)N3CCCC3)c2)s1	13.6% (inactive)	
CCCC(C(=O)n1nc(C)cc1C)C(NS(=O)(=O)c1ccc(C)cc1)c1ccccc1 (centres undefined)		23.1 µM (active)
CCOc1c2ccc(C(=O)NCc3ccc(OC(F)(F)F)cc3)cc2nn1C	-6.96% (inactive)	
CCOc1ccc(N2CC(C(=O)NCc3ccccn3)CC2=O)cc1 (centres undefined)	-0.987% (inactive)	
CCC(Sc1nnc(-c2ccc(OC)cc2)c(-c2ccc(OC)cc2)n1)C(=O)NC1CCCCC1 (centres undefined)		13 µM (active)
CCN(CC(=O)NCc1cccs1)C(=O)/C=C/c1ccc(C)cc1	1.01% (inactive)	
COc1ccccc1OCCNC(=O)c1cc([N+](=O)[O-])cc([N+](=O)[O-])c1	-0.0294% (inactive)	
COCCNC(=O)CSc1nc2sccc2c(=O)n1-c1ccccc1	-14% (inactive)	
Cc1ccc2c(C(=O)CN3CCCC3)c(C)[nH]c2c1	-27.5% (inactive)	
O=C(CC(=O)N/N=C\c1ccc(F)cc1)NCCc1ccccc1	-3.12% (inactive)	
CCOC(=O)c1sc2nc(C)[nH]c(=O)c2c1C	-15.4% (inactive)	
O=C(NCc1ccc(Cl)cc1)NCc1ccc(Cl)cc1	-12% (inactive)	
Cc1nn(-c2ccccc2)c(C)c1NC(=O)COc1ccc(Cl)cc1Cl		9.2 µM (active)
Cn1c(=O)c(C(=O)O)nn(-c2ccccc2)c1=O		16.4 µM (active)
CCOc1ccccc1NC(=O)CCN1CCN(S(=O)(=O)c2ccc(OC)cc2)CC1	-19.4% (inactive)	
CCOC(=O)/C(C#N)=C/c1ccc(OCC(=O)Nc2ccccc2)c(OC)c1		inactive
COc1cc(OC)c(/C=C/c2ccnc3ccccc23)c(OC)c1		8.91 µM (active)

Structure (SMILES)	activity change, negative = growth inhibition	Potency
COc1ccccc1C1C(C(=O)N2CCCCC2)=C(C)Nc2nc3ccccc3n21 (centres undefined)	2.64% (inactive)	
CCN1C(=O)C(=O)N(CC(=O)Nc2cc(C)ccc2C)C1=O	1.3% (inactive)	
Cn1c(=O)n(CCc2ccccc2)c(=O)c2c1nc1n2CCCN1c1ccccc1	-9.67% (inactive)	
NC(=O)N1CCc2ccccc21	-7.26% (inactive)	
O=C(COC(=O)Cn1cnc2ccccc2c1=O)NCc1ccccc1Cl	2.41% (inactive)	
C/C(=N/NC(=O)c1ccncc1)c1ccc2c(c1)OCO2	1.98% (inactive)	
CC(C)NS(=O)(=O)c1ccc(OCC(=O)Nc2ccc3c(c2)OCCO3)cc1	-0.099% (inactive)	
C/C(CC(=O)Nc1ccc(N(C)C)cc1)=N\NC(=O)c1ccccc1F	6.54% (inactive)	
COc1ccccc1-c1nc(SC)n[nH]1	20.7% (inactive)	
COC(=O)COc1cccc2c(=O)n(CC(=O)NCCc3ccc(OC)c(OC)c3)ccc12	-6.18% (inactive)	
CCc1nn(-c2cc(Oc3cccc4ccccc34)nc(-c3ccccc3)n2)c(N)c1C#N		16.4 µM (active)
O=C(NCC(=O)N1CCCCCCC1)c1ccccc1Cl	12.3% (inactive)	
O=C(Nc1cccc(S(=O)(=O)N2CCCCC2)c1)c1cncc(Br)c1		18.4 µM (active)
Cc1cc(C)n(S(=O)(=O)c2cccc([N+](=O)[O-])c2)n1	-14.9% (inactive)	
CCOC(=O)c1c(NC(=O)CN2C(=O)NC3(CCC(C)CC3)C2=O)sc(C)c1CC (centres undefined)	-8.31% (inactive)	
O=C1NC[C@H](CCCCN2CCN(CCc3ccccc3)C(=O)C2=O)N(CC2CCCCC2)C1=O	-18.5% (inactive)	
CNC(=O)C[C@H]1C(=O)N(c2ccc(OC)cc2)C[C@@H]1Cc1ccccc1	-16.7% (inactive)	
Cc1ccc(-c2csc(SCC(=O)Nc3cc(C)on3)n2)cc1	-27.8% (inactive)	
Cc1nc2sc(C(c3ccco3)N3CCOCC3)c(O)n2n1 (centres undefined)	-7.01% (inactive)	
Cc1ccc(C)c2[nH]c(=O)c(CCNC(=O)c3cccs3)cc12	-24.4% (inactive)	
Nc1ccc(-n2nncc2-c2ccco2)cc1	-7.69% (inactive)	
O=C(CCNS(=O)(=O)c1ccc(Br)s1)NCc1ccccc1Cl	-6.47% (inactive)	

Structure (SMILES)	activity change, negative = growth inhibition	Potency
COc1ccc(COCCN2CCN(S(=O)(=O)c3ccccc3)CCC2=O)cc1	5.39% (inactive)	
Cc1ccc(S(=O)(=O)/N=C(/Nc2ccc3[nH]c(=O)[nH]c3c2)c2ccccc2)cc1	-13.1% (inactive)	
CC1CN(CC(=O)NC(C)c2ccccc2)CC(C)O1 (centres undefined)	3.41% (inactive)	
CC1(C)CC2CC(C)(CN2c2ncnc3ccc(Br)cc23)C1 (centres undefined)		3.26 µM (active)
CCc1ccc(Oc2coc3cc(OC(=O)c4cc5ccccc5oc4=O)ccc3c2=O)cc1	-9.4% (inactive)	
COCCn1c(C)cc(C(=O)CSc2ncnc3sc4c(c23)CCC4)c1C	-8.09% (inactive)	
CC(=O)c1ccc(Cc2ncc(C(F)(F)F)cc2Cl)s1	-26.3% (inactive)	
CN(CCc1ccccn1)C(=O)CCC1CCCN(Cc2ccccc2OC(F)F)C1 (centres undefined)	-10.5% (inactive)	
CC1=CC(C)(C)Nc2ccc(OC(=O)CN3C(=O)C4CCCCC4C3=O)cc21 (centres undefined)		2.31 µM (active)
CCN(CC)CC(=O)Nc1nn(-c2ccccc2)nc1C(N)=O	1.58% (inactive)	
CCCCOc1ccc(CSC(=N)N)cc1[N+](=O)[O-]		11.6 µM (active)
Clc1cc(NC2CCCCC2)ncn1	-1.91% (inactive)	
Cc1ccc(Nc2c(O)nc[nH]c2=O)cc1C	-1.29% (inactive)	
CCNC(=O)NNC(=O)C1CC(c2cccs2)=NO1 (centres undefined)	1.39% (inactive)	
CC1(Cc2cccc(C#N)c2)C(=O)Nc2ccc(-c3cccc(C(F)(F)F)c3)cc21 (centres undefined)		20.6 µM (active)
COc1ccc(-c2nc(CN3CCN(c4ncccn4)CC3)c(C)o2)cc1C		20.6 µM (active)
O=C(COC(=O)c1cccnc1Cl)NC12CC3CC(CC(C3)C1)C2	-12.2% (inactive)	
FC(F)(F)c1ccccc1-c1cc(NCc2ccccc2)ncn1		9.2 µM (active)
Cc1cccc2cc(CN(Cc3cccs3)C(c3nnnn3C3CCCC3)C(C)C)c(=O)[nH]c12 (centres undefined)	-20.3% (inactive)	
CCc1c(C)nc2c(OC)cccc2c1Cl	-7.5% (inactive)	
C(=N\n1cnnc1)/c1cccnc1	0.108% (inactive)	
CC(OC(=O)c1cc2ccccc2[nH]1)C(=O)N(C)c1ccccc1 (centres undefined)	-21.1% (inactive)	

Structure (SMILES)	activity change, negative = growth inhibition	Potency
O=C(CSc1nnc(CNC(=O)c2ccc(F)cc2)o1)Nc1ccc2c(c1)OCO2	-1.83% (inactive)	
O=S(=O)(c1ccc(Br)c2ccccc12)N1CCOCC1	-4.4% (inactive)	
CCN(C(=O)COC(=O)Cc1c(F)cccc1Cl)c1c(N)n(Cc2ccccc2)c(=O)[nH]c1=O	-19.8% (inactive)	
NC(=O)CCC(NS(=O)(=O)c1ccc(Cl)cc1)C(=O)NCc1ccccc1Cl (centres undefined)	-4.28% (inactive)	
CN1C(=O)CC(N2CCN(c3ccccn3)CC2)C1=O (centres undefined)	-6.92% (inactive)	
Cc1cc2c(cc1C)C(c1cccc(OC(C)C)c1)CC(=O)N2 (centres undefined)		23.1 µM (active)
CC1(C)CC(=O)c2sc(N)nc2C1	3.79% (inactive)	
CC(=O)c1ccc(-c2nnc(CCC(=O)N(C)Cc3cnc4ccccn34)o2)s1	-11.2% (inactive)	
Cc1nc2ccccc2n1CC(O)c1ccccc1 (centres undefined)	-19.5% (inactive)	
CN1C(=O)/C(=C\c2ccc(-c3ccccc3)o2)SC1=S	-28.6% (inactive)	
COc1ccc(CNC(=O)C2CCN(C(=O)c3ccco3)CC2)cc1	-7.38% (inactive)	
Cc1ccc(OC(=O)c2ccccc2C(=O)OCC(F)(F)C(F)F)cc1	-4.89% (inactive)	
CC(C)(C)N1C(=O)[C@H]2[C@@H](c3ccc(Br)cc3)N3C(=O)N(c4cccc(Cl)c4)C(=O)[C@@]3(C)[C@H]2C1=O	-29.3% (inactive)	
NC(=O)Cc1ccc2sc(-c3ccccc3)nc2c1	-21.5% (inactive)	
O=C(COC(=O)c1ccc(F)cc1)NCC1COc2ccccc2O1 (centres undefined)	-12.8% (inactive)	
O=C1CC(c2ccccc2)C(=O)N1c1cccc(O)c1 (centres undefined)	-3.05% (inactive)	
C=CCOc1nc2c(c(=O)n(C)c(=O)n2C)n1Cc1ccc(Cl)cc1Cl		14.6 µM (active)
COc1ccc(CNc2nc3c(c(=O)[nH]c(=O)n3C)n2Cc2ccccc2)cc1	5.15% (inactive)	
O=C(C1CCCO1)N1CCC(c2nc3ccccc3[nH]2)CC1 (centres undefined)	-4.09% (inactive)	
COc1ccc(CCNCc2c(C(=O)O)c(C)n(Cc3cccc(C)c3)c2C)cc1OC	-25.8% (inactive)	
O=C(OCc1ccc([N+](=O)[O-])cc1)c1ccccn1	-0.96% (inactive)	
O=C(NC1CCC(O)CC1)c1ccc(S(=O)(=O)NCc2ccco2)cc1 (centres undefined)	-15.6% (inactive)	

Structure (SMILES)	activity change, negative = growth inhibition	Potency
CCN(CC(=O)Nc1c(F)cccc1F)C(=O)Cc1cccs1	-19.1% (inactive)	
O=C(Nc1cc(S(=O)(=O)N2CCOCC2)ccc1N1CCOCC1)c1c(F)cccc1Cl	-28.8% (inactive)	
COc1ccccc1-c1noc(CSc2nc(C)cc(=O)[nH]2)n1	-1.42% (inactive)	
CCOc1ccc(NC(=O)CN(C)CC(=O)NC(C)c2ccccc2)cc1OCC (centres undefined)	-27.8% (inactive)	
Cc1cc(C(=O)CSc2nc(N)cc(=O)[nH]2)c(C)n1Cc1ccco1		0.82 µM (active)
CC1C(=O)C(C)C(c2ccc(O)cc2)NC1c1ccc(O)cc1 (centres undefined)	-8.1% (inactive)	
CC(C)NC(=O)CSc1nnc(COc2ccccc2Cl)o1	0.313% (inactive)	
CCN(CC)c1ccc(/C=N/Nc2nc(C)cc(C)n2)c(O)c1		3.26 µM (active)
CCCCNC(=O)C(C)N(CCN(C)C)C(=O)CCCN1C(=O)NC(c2ccc(Cl)cc2)C(C(=O)OCc2ccccc2)=C1C (centres undefined)		18.4 µM (active)
CCCc1c(C)nc2c(Br)cccc2c1Cl	-2.83% (inactive)	
C/C(=N\NC(N)=S)c1cccnc1	-3.42% (inactive)	
O=C(NCc1ccc2c(c1)OCO2)C12CC3CC(CC(C3)C1)C2	-22.8% (inactive)	
O=C(NCc1ccncc1)C(=O)NCc1ccco1	-11.2% (inactive)	
O=C(O)CC/C(=C\c1cc2c(cc1Br)OCO2)c1nc2ccccc2s1	-10.6% (inactive)	
COCCn1c(N)c(NCc2ccccc2)c(=O)[nH]c1=O	-23.5% (inactive)	
CCCS(=O)(=O)NC(=O)C1(C)CCCN(C(=O)c2cccs2)C1 (centres undefined)	1.68% (inactive)	
CSc1ccc(CN2CCC2(C)C(=O)NCc2ccccc2Br)cc1 (centres undefined)		23.1 µM (active)
C=CCn1c(SCc2ccc(C(=O)NCCO)cc2)nc2ccccc2c1=O	-14.1% (inactive)	
COC(=O)c1c(-c2ccsc2)oc2ccc(-c3cc(OC)c(OC)c(OC)c3)cc12		16.4 µM (active)
CC(C)Nc1nnc(SCC(=O)c2c[nH]c3ccccc23)s1	-28.5% (inactive)	
COCCNC(=O)CSc1c(C)cnc2c1c(=O)n(C)c(=O)n2C	1.96% (inactive)	
